# From PubChem
# Sampled rows, rich in hits. Any-hit rate of the full collection: about 9.6%.
# Ins promoter up = insulin promoter activators in MIN6 cells, imaging, high-content screening, mouse beta cells | z-score at 5 µM | MIN6 insulin promoter-GFP reporter; active compounds read high | AID 1625, 2009 | 190,000 tested, 0.3% active;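 active = z-score above 3 at 5 µM with at least 500 cells counted in the well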
# INS promoter inh = inhibitors of insulin promoter-driven GFP, primary screen, imaging, TRM-6 cells (human fetal islet line), eGFP reporter, cell count; reporter expression induced with tamoxifen; 130,000 tested, 0.9% active; inhibition, % at 2 µM;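 active = inhibition above the mean plus 3 SD, with well images judged a real hit on visual review, cut at about 60% in these data, passing the limit was not always enough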
# Lmaj promast = Leishmania major promastigote growth inhibition, primary screen. Leishmania major promastigotes, resazurin fluorescence viability. inhibition, % at 10 µM. 200,000 tested, 9% active; in the data active = inhibition above about 50%;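 also: promastigotes grown with compound for 44 hours at 28 °C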
# bCat KO growth = primary screen for growth suppressors in beta-catenin knockout HCT116 cells (colon tumor, human); HCT116 beta-catenin knockout viability, CellTiter-Glo, 60 h; active compounds read low; viability, % at 10 µM; 140,000 tested, 1.5% active;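 active = viability at or under a set limit, the compound median less 4 SD, cut at about 6% in these data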;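 also: 0% = Hyamine 1622 control at 20 µM and 100% = untreated cell control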
# PTEN del growth = growth suppression of PTEN-null HCT116, primary screen, cell-based, CellTiter-Glo | HCT116 PTEN-null viability, 60 h; active compounds read low | viability, % at 10 µM | 140,000 tested, 1.2% active | AID 827, 2007;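 active = viability at or below a set limit, 4 SD under the median of all tested compounds, cut at about 3.7% in these data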;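 also: PTEN knockout HCT116 line with beta catenin targeted HCT116 as companion control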
# Autophagy HCS = autophagy modulators in MEF cells, primary screen, imaging, high-content, MEF GFP-LC3. MEF GFP-LC3 puncta imaging; test concentration mostly 10 µM. calls only at 10 µM (by protocol). 190,000 tested, 0.98% active;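 active = percentage of spot-positive cells more than 3 SD above its plate mean, without a fluorescence outlier flag or 80% toxicity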;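 also: spot-positive cell cutoff set from DMSO-treated cells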
# Numbers without * were called inactive; i = inactive; ? = inconclusive; . = no result given; + = active, no number.
SMILES,Ins promoter up,INS promoter inh,Lmaj promast,bCat KO growth,PTEN del growth,Autophagy HCS
CCC(C)NC(=O)CSc1nc2cc3c(cc2c(=O)n1Cc1ccco1)OCO3 (centres undefined),0.1,50.0,-5.7,.,.,i
Cc1ccc(NNC(=O)C(=O)N2CCCCC2)cc1,.,.,65.7*,88.6,84.5,i
CC(=O)CCC(=O)OCC(=O)c1ccc(C(F)(F)F)cc1,1.37,.,.,.,.,.
Cc1ccccc1CN1CCc2c(OCC(=O)N3CCCc4ccccc43)cccc2C1=O,-0.19,-128.0,96.3*,59.3,53.4,i
O=C(Cc1ccc([N+](=O)[O-])cc1)N/N=C/c1ccc([N+](=O)[O-])o1,-0.79,-79.0,100.1*,.,.,i
O=[N+]([O-])c1cc(Oc2cccnc2)cc([N+](=O)[O-])c1,0.42,57.1,38.8,88.8,97.2,+
CN(c1cccc(NC(=O)CCSc2ccccc2)c1)S(C)(=O)=O,.,-51.7,-3.9,95.4,94.4,i
O=C(c1cccs1)N1CCCN(c2ncnc3scc(-c4ccccc4)c23)CC1,-0.44,.,.,.,.,.
CCN(CC)S(=O)(=O)c1ccc(C(=O)Nc2nnc(-c3ccco3)o2)cc1,.,.,91.9*,.,.,i
Cc1oc(-c2cc(F)ccc2F)nc1CN1CCN(c2cnccn2)CC1,-0.08,.,-4.2,.,.,i
CN=c1scc(-c2ccc([N+](=O)[O-])cc2)n1/N=C/c1ccco1,-0.23,25.0,-5.2,.,.,i
COc1cc(O)c(C(CCN2CCCC(C)C2)c2cc(OC)c(OC)c(OC)c2)c(OC)c1 (centres undefined),0.15,.,.,.,.,.
Cc1cc(C)c2nc3nc(C)c(C)cc3c(N)c2c1,-0.82,.,100.3*,.,.,i
CN(C)S(=O)(=O)c1ccc(C(=O)N2CCN(S(=O)(=O)c3cccs3)CC2)cc1,0.22,-23.1,74.8*,.,.,i
O=C(CSc1nc2ccccc2c(=O)n1-c1ccccc1)c1c[nH]c2ccccc12,0.12,-29.6,51.4*,52.7,44.5,i
COc1ccc(N2CCN(c3nc(NC(C)(C)C)nc(N4CCCCC4)n3)CC2)cc1,-0.59,0.0,97.1*,72.6,72.1,i
Cc1[nH][nH]c(=O)c1C(c1ccc(-c2ccc(Cl)c(C(=O)O)c2)o1)c1c(C)[nH][nH]c1=O,0.27,.,-4.9,.,.,+
CC(=O)Nc1ccc(OCC(O)Cn2nc(C)nc2C)cc1 (centres undefined),0.18,65.7,-2.6,106.4,113.6,i
N#C/C(C(=O)NCCc1ccccc1)=C1/N=C(NC(=O)c2cccs2)c2ccccc21,0.49,.,-2.6,61.6,56.1,+
O=C(O)c1cccc(-n2cccc2C=C2C(=O)c3ccccc3C2=O)c1,0.1,.,-4.6,.,.,i
CC1=CC(C)(C)Nc2ccc(OC(=O)C(Cc3ccccc3)N3C(=O)c4ccccc4C3=O)cc21 (centres undefined),1.57,30.0,98.8*,55.8,54.9,i
CNc1oc(-c2cccc3ccccc23)nc1C#N,0.52,22.6,-4.5,98.4,87.2,i
CN(c1ccc(C(=O)N2CCN(Cc3ccc4c(c3)OCO4)CC2)cc1)S(C)(=O)=O,0.77,.,-6.3,.,.,i
O=[N+]([O-])c1ccc(/C=N/Nc2nc(N3CCCCC3)nc(N3CCCCC3)n2)cc1,-0.67,.,53.5*,.,.,i
Cc1nc2ccccc2nc1N1CCCC1,-0.05,.,.,.,.,.
SMILES,Ins promoter up,INS promoter inh,Lmaj promast,bCat KO growth,PTEN del growth,Autophagy HCS
COc1ccc(NC(=O)Nc2nnc(-c3cccs3)s2)cc1,-0.36,.,.,.,.,.
Cc1ccc(C(=O)c2oc3ccccc3c2NC(=O)c2cc(-c3ccccc3O)n[nH]2)cc1,0.08,0.0,44.1,34.7,42.5,+
COc1ccc(NS(=O)(=O)c2cccc(NC(=O)c3ccc(S(=O)(=O)N4CCCCCC4)cc3)c2)cc1,-1.83,-33.3,97.1*,11.0,13.2,i
CCc1ccccc1NC(=S)N(Cc1ccco1)C(C)c1cccs1 (centres undefined),0.09,-26.7,41.7,.,.,i
O=C(CCl)N=c1sccn1Cc1ccc(Cl)cc1Cl,0.05,i,85.6*,.,.,?
CC(C)(C)C(=O)Nc1nnc(CC(=O)NCc2ccccc2)s1,0.8,.,-4.7,.,.,i
O=C(O)c1ccc2c(c1)SC1=NS(=O)(=O)CCN12,0.11,.,.,.,.,.
CNc1ccc(/C=C2\CSc3ccccc3C2=O)cc1[N+](=O)[O-],0.06,.,99.5*,.,.,i
CCCC(=O)N1CCN(c2ccc(NC(=O)c3ccc([N+](=O)[O-])o3)cc2)CC1,-0.18,.,100.5*,.,.,i
COc1ccc(N2CCN(c3ccc(C(N)=O)cc3[N+](=O)[O-])CC2)cc1,0.28,.,13.6,.,.,i
COC(=O)c1cccc(-c2ccc(C(c3c(C)[nH][nH]c3=O)c3c(C)[nH][nH]c3=O)o2)c1,-0.13,.,92.4*,.,.,i
c1ccc(-c2nc(N3CCOCC3)c3ccccc3n2)nc1,-0.38,.,99.4*,7.5,3.3*,i
COc1ccc(CN2CCN(c3cccc(C)c3C)CC2)cc1OC,0.92,.,81.0*,56.5,54.9,i
CCOC(=O)CC(NS(=O)(=O)Cc1ccccc1)c1ccc(C)cc1 (centres undefined),-0.34,-33.3,58.7*,93.3,97.8,i
CCCCCC/C(=N/O)c1ccccn1,-0.3,.,90.7*,4.2*,4.0,.
COc1ccc(S(=O)(=O)Nc2cccc(S(=O)(=O)N3CCCCCC3)c2)cc1,-0.43,.,-2.5,86.1,97.7,i
CCn1nc(C)c(/C=N/NC(=S)Nc2ccc(Cl)cc2Cl)c1C,-0.85,0.0,-3.6,10.3,3.8*,i
CCN(CC)C(=O)c1ccc2nc(-c3ccccc3)c(-c3ccccc3)nc2c1,1.64,66.7*,-5.8,87.5,88.1,i
Cc1ccc(-c2cc(C(=O)NCc3cccnc3)no2)cc1,-0.09,-32.0,-1.4,89.6,86.3,i
COc1cccc(S(=O)(=O)NCc2ccc(C(=O)Nc3ccc(Cl)c(Cl)c3)cc2)c1,3.13*,-15.2,20.4,83.8,70.2,i
Cc1[nH]c2ccccc2c1C(=O)COC(=O)c1ccc([N+](=O)[O-])s1,.,45.0,100.5*,.,.,i
O=C(c1cccs1)N1CCc2c([nH]c3ccccc23)C1c1ccccn1 (centres undefined),-0.63,.,17.2,.,.,i
